Source: PubChem BioAssay (NCATS)
Where “and” joins values, the source holds several entries; their conditions need not be identical. Equal values may be shown once. Results filed as inconclusive are left out. Calls of active or inactive are those of the source. Calls follow the shape of the dose curve; as a rule, active = well fitted curve in the direction sought with a large enough effect; inconclusive = small, poorly fitted or top-dose-only effect, or another doubt; inactive = no such curve, though single readings can be large; an effect the other way counts as inactive or inconclusive.

Assays:
[1] = target: Cytochrome P450 3A7 (Homo sapiens) (UniProt P24462); assay: Cytochrome P450 family 3 subfamily A member 7 (CYP3A7) small molecule antagonists: luciferase biochemical qHTS assay (AID 1963596); also: % is scaled to controls: 0 for no effect and ±100 for the full control effect; nearly all actives have a fitted effect of over 40% in size
How it was run: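 Compounds were screened in qHTS format for interference with CYP3A7 turnover of a proluciferin substrate. Reactions ran 1 h at room temperature after NADPH regeneration solution was added, then luciferin product was detected by luminescence.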

[2] = Viability qHTS for spleen associated tyrosine kinase inhibitor (SYKi) naive MV4-11 cells (AID 1963823); also: nearly all actives have a fitted effect of over 40% in size; also: potency is read from the fitted curve at half-maximal effect
How it was run: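 qHTS, SYK inhibitor-naive MV4-11; 500 cells/well; 72 hr compound exposure, 37 C; CellTiter-Glo added, 10 min RT; luminescence read.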

[3] = Viability qHTS for spleen associated tyrosine kinase inhibitor (SYKi) drug resistant MV4-11 cells (AID 1963824); also: nearly all actives have a fitted effect of over 35% in size; also: potency is read from the fitted curve at half-maximal effect
How it was run: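 SYK inhibitor-resistant MV4-11 AML cells, 500 per well, added to predispensed compounds and incubated 72 hr at 37 C, 5% CO2. Viability measured by CellTiter-Glo luminescence after 10 min at room temperature.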

[4] = Cellular viability qHTS for adrenocortical cancer (ACC) cell line SW-13 (AID 1963989); conditions: SW-13 ACC cells viability, CellTiter-Glo, 48 h; activity (max response): hits give low values;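 also: cells grown in serum-free medium with ITS supplement; % is scaled to controls: 0 for no effect and ±100 for the full control effect; nearly all actives have a fitted effect of over 65% in size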
How it was run: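 Compound titrations (up to 46 uM final, in DMSO) were applied to SW-13 cells for 48 h at 37C/5% CO2. Reading used CellTiter-Glo after 20 min at room temperature; fitted curves yielded IC50 and efficacy.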

[5] = Cellular viability qHTS for adrenocortical cancer (ACC) cell line NCI-H295R (AID 1963990);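 also: 0% = DMSO only wells and -100% = full killing with cytotoxic reference compound; nearly all actives have a fitted effect of over 60% in size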
How it was run: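 Readout: CellTiter-Glo luminescence, 20 min RT. Exposure: 48 h, 37C/5% CO2. Cells: NCI-H295R, ITS-DMEM serum-free. Range: up to 46 uM. Analysis: 4PL fit, IC50 plus efficacy.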

Cytochrome P450 3A7 (Homo sapiens), sequence (P24462 whole entry, looked up): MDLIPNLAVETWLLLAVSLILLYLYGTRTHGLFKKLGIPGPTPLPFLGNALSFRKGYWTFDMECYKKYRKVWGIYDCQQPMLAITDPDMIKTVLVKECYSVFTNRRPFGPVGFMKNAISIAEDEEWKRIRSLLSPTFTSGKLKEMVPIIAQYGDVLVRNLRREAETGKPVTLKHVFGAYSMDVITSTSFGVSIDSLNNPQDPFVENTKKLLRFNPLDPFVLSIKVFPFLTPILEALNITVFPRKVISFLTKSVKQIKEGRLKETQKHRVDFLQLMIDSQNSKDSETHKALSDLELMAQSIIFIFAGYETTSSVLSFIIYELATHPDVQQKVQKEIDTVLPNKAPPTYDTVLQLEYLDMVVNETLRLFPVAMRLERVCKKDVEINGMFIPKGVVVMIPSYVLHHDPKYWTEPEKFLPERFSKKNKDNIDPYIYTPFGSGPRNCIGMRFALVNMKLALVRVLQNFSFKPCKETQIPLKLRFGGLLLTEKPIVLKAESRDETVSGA

O=C(/C=C/c1ccc(O)c(O)c1)O[C@@H]1C[C@@](OC(=O)/C=C/c2ccc(O)c(O)c2)(C(=O)O)C[C@@H](O)[C@@H]1O
inactive: Potency [1] | Potency [2] | Potency [3] | activity (max response) [4] 4.38% | Potency [5]

CC(C)(C)c1nnc(NS(=O)(=O)c2ccccc2)s1
inactive: Potency [1] | Potency [2] | Potency [3] | activity (max response) [4] 4.7% | Potency [5]

CCN[C@@H]1C[C@H](N)[C@@H](OC2OC(CN)=CCC2N)[C@H](O)[C@H]1O[C@H]1OC[C@](C)(O)[C@H](NC)[C@H]1O (stereo not given in full)
inactive: activity change, negative = inhibition [1] 12% [at 0.91 µM] | viability (% of control) [2] 111% [at 0.588 µM] | viability, % of control [3] 115% [at 0.588 µM] | activity (max response) [4] -2.24% | activity change, negative = viability loss [5] -3.31% [at 0.587 µM]

CC(=O)NC(Cc1ccccc1)C(=O)O (stereo not given)
inactive: Potency [1] | Potency [2] | Potency [3] | activity (max response) [4] -3.3% | Potency [5]

OC[C@H]1O[C@@H](n2cnc3c2NC=NC[C@H]3O)C[C@@H]1O
inactive: Potency [1] | Potency [2] | Potency [3] | activity (max response) [4] 12.8% | Potency [5]

CCOc1nc2cccc(C(=O)O)c2n1Cc1ccc(-c2ccccc2-c2nn[nH]n2)cc1
inactive: Potency [1] | Potency [2] | Potency [3] | activity (max response) [4] 10.5% | Potency [5]

NC(=O)c1cn(Cc2c(F)cccc2F)nn1
inactive: Potency [1] | Potency [2] | Potency [3] | activity (max response) [4] 10.9% | Potency [5]

CC(=O)Nc1ccc(CC(=O)O)cc1
inactive: Potency [1] | Potency [2] | Potency [3] | activity (max response) [4] 4.33% | Potency [5]

O=C(O)CCNC(=O)c1ccccc1
inactive: Potency [1] | Potency [2] | Potency [3] | activity (max response) [4] 1.23% | Potency [5]

CC1(C)OC(=O)NC1=O
inactive: Potency [1] | Potency [2] | Potency [3] | activity (max response) [4] 15.1% | Potency [5]

O[C@@H]1CO[C@H]2[C@@H]1OC[C@@H]2O
inactive: Potency [1] | Potency [2] | Potency [3] | activity (max response) [4] -0.327% | Potency [5]

OC[C@@H](O)[C@@H](O[C@@H]1O[C@H](CO)[C@H](O)[C@H](O)[C@H]1O)[C@H](O)[C@@H](O)CO
inactive: Potency [1] | Potency [2] | Potency [3] | activity (max response) [4] 1.27% | Potency [5]

COc1ccc(C2C(=O)c3ccccc3C2=O)cc1
inactive: Potency [1] | Potency [2] | Potency [3] | activity (max response) [4] 8.16% | Potency [5]

Clc1ccc2nsnc2c1NC1=NCCN1
inactive: Potency [1] | Potency [2] | Potency [3] | activity (max response) [4] -2.56% and -8.39% | Potency [5]

CCCCCCCCCCCCCC(=O)OC(C)C
inactive: Potency [1] | Potency [2] | Potency [3] | activity (max response) [4] 6.54% | Potency [5]

O=C(Oc1ccccc1)c1ccccc1O
inactive: Potency [1] | Potency [2] | Potency [3] | activity (max response) [4] 1.95% | Potency [5]

O=C1C(=O)c2ccccc2C(O)=C1C1CCC(c2ccc(Cl)cc2)CC1 (stereo not given)
inactive: Potency [1] | Potency [2] | Potency [3] | activity (max response) [4] 9.49% | Potency [5]

CCCCNc1ncc(-c2ccc(CN3CCOCC3)cn2)c(NC2CCC(O)CC2)n1 (stereo not given)
inactive: Potency [1] | activity (max response) [4] -11.9% | Potency [5]
active: Potency [2] 31.7 nM and 57.4 nM | Potency [3] 0.091 µM

[O-][n+]1cccc(/C(Cl)=N/OC[C@@H](O)CN2CCCCC2)c1
inactive: Potency [1] | Potency [2] | Potency [3] | activity (max response) [4] 9.86% | Potency [5]

CCN(CC)CC(=O)Nc1c(C)cccc1C(=O)OC
inactive: Potency [1] | Potency [2] | Potency [3] | activity (max response) [4] -5.08% | Potency [5]

O=C(O)Cc1csc(-c2ccc(Cl)cc2)n1
inactive: Potency [1] | Potency [2] | Potency [3] | activity (max response) [4] -3.04% | Potency [5]

Cc1ccc(=O)n(-c2ccccc2)c1
inactive: Potency [1] | Potency [2] | Potency [3] | activity (max response) [4] 13.5% | Potency [5]

O=C(Oc1ccccc1C(=O)O)c1ccccc1O
inactive: Potency [1] | Potency [2] | Potency [3] | activity (max response) [4] -2.11% | Potency [5]

CC(=O)Nc1ccccc1
inactive: Potency [1] | Potency [2] | Potency [3] | activity (max response) [4] -1.24% | Potency [5]

COC(=O)c1ccccc1C(=O)c1ccc(OCCN2CCCCC2)cc1
inactive: Potency [1] | Potency [2] | Potency [3] | activity (max response) [4] -0.425% | Potency [5]

Cc1nc2n(c(=O)c1CCN1CCC(c3noc4cc(F)ccc34)CC1)CCC[C@H]2O
inactive: Potency [1] | Potency [2] | Potency [3] | activity (max response) [4] 4.14% | Potency [5]

CC(=O)Nc1ccc(S(=O)(=O)Nc2cc(C)on2)cc1
inactive: Potency [1] | Potency [2] | Potency [3] | activity (max response) [4] 11.6% | Potency [5]

Cc1c(N)cccc1C(F)(F)F
inactive: Potency [1] | Potency [2] | Potency [3] | activity (max response) [4] 12.6% | Potency [5]

COC(=O)/C=C(/C)N
active: Potency [2] 16.8 µM
inactive: Potency [1] | Potency [3] | activity (max response) [4] 13.3% | Potency [5]
